From PubChem
Rows were chosen to be rich in hits. Some 3% of all compounds tested hit in one or more screens of this group.
PPC-1+TRAIL kill: compounds killing PPC-1 cancer cells with TRAIL present (potentiator screen, no TRAIL-free arm). 0.41% of 220,000 active. cell killing (% activity), % at 4 µM or 5 µM. PPC-1 cells + TRAIL, ATPLite viability luminescence;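 active = cell killing above 50% in the first pass at 4 µM, then a duplicate retest at 5 µM averaging 50% or more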
SENP8 block-1: blocks human SENP8 cleavage of Nedd8 substrate | inhibition, % at 20 µM | 0.64% of 360,000 active | AID 602440 | recombinant SENP8, Nedd8 substrate fluorescence; in the data active = inhibition mostly above about 40%, no sharp cut-off; inactive = mostly below about 27%
SENP6 inh: inhibitors of human SENP6 protease. inhibition, % at 10 µM. Recombinant SENP6 catalytic domain, aminoluciferin luminescence. AID 2599. 1.8% of 330,000 active. Q9GZR1;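 active = inhibition above about 50% at the single tested dose, limit read from the data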
SENP8 block-2: inhibitors of human SENP8 protease. 1.2% of 330,000 active. AID 2540. inhibition, % at 10 µM. purified SENP8, Z-RLRGG-aminoluciferin cleavage, luminescence; in the data active = inhibition above about 50%
SENP7 inh: SENP7 protease inhibition; AID 434973; recombinant SENP7, Z-RLRGG-aminoluciferin luminescence, 40 min; Q9BQF6; 1.5% of 330,000 active; inhibition, % at 5 µM;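 active = inhibition above about 50% at the single test dose, limit read from the data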
Target sequence (Q9BQF6 706-1050 limits assumed): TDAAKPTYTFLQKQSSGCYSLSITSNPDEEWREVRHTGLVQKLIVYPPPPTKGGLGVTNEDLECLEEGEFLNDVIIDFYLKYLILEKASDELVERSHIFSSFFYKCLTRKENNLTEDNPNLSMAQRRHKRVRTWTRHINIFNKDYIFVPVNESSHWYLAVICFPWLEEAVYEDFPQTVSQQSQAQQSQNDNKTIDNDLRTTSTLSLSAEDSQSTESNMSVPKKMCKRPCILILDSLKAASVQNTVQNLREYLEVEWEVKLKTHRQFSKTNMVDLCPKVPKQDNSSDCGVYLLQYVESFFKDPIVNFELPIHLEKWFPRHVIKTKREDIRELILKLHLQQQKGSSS
C8 TRAIL sens: caspase-8 TRAIL sensitization. NB7+C8 cells + TRAIL, ATPlite viability luminescence. inhibition (viability loss, TRAIL sensitization), % at 10 µM. 1% of 360,000 active;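 active = compounds causing at least 50% loss of cell viability in the single-dose screen, relative to plate controls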
SENP8 conf: human SENP8 inhibition, confirmed. shares compounds with SENP7 inh. Recombinant SENP8, Z-RLRGG-aminoluciferin luminescence, 60 min. inhibition, % at 12.5 µM. 40% of 6,200 active;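 active = mean inhibition across replicates above about 50%, limit read from the data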
SENP6 conf: human SENP6 inhibition, confirmed; inhibition, % at 12.5 µM; recombinant SENP6, Z-RLRGG-aminoluciferin luminescence; 58% of 6,200 active; shares compounds with SENP7 inh; AID 488915
SENP7 confirm: confirmation of human SENP7 protease inhibitors | recombinant SENP7, Z-RLRGG-aminoluciferin luminescence, 40 min | inhibition, % at 12.5 µM | 69% of 6,200 active | shares compounds with SENP7 inh
Casp3 select: caspase-3 inhibition (SENP selectivity assay); shares compounds with SENP7 inh; purified caspase-3, Z-DEVD-aminoluciferin luminescence, 60 min; inhibition, % at 12.5 µM; 60% of 6,200 active; AID 488918;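 active = mean inhibition above about 50%, limit read from the data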
SENP luc ctr: counter-screen for SENP inhibitors: luminescence interference | shares compounds with SENP7 inh | Pre-incubated SENP8/Z-RLRGG-aminoluciferin, luciferase luminescence interference | inhibition, % at 12.5 µM | 39% of 6,200 active;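 active = mean inhibition above about 50% when retested at one dose, limit read from the data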
A number is an active result; n = inactive; x = no result shown.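 Rule for the calls, unless noted: active = mean inhibition above about 50% in the one-dose retest (limit read from the data); inactive = the rest.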

SMILES	PPC-1+TRAIL kill	SENP8 block-1	SENP6 inh	SENP8 block-2	SENP7 inh	C8 TRAIL sens	SENP8 conf	SENP6 conf	SENP7 confirm	Casp3 select	SENP luc ctr
O=C(Nc1ccc(C(=O)O)cc1)/C(=C\c1ccc([N+](=O)[O-])cc1)NC(=O)c1ccco1	x	n	x	x	x	n	x	x	x	x	x
Nc1c(C(=O)Nc2ccc3c(c2)OCCO3)nnn1Cc1cccc(Br)c1	x	n	68	n	58	n	n	n	85	n	66
CCOc1cc(/C=C2/C(=O)N(c3ccccc3)N=C2C)ccc1OC(=O)c1ccco1	n	66	n	n	68	n	n	n	n	n	n
CCOC(=O)C1=CC[C@@H](c2ccccc2)N(S(=O)(=O)c2ccc(C)cc2)[C@H]1C=C(C)C	x	n	x	x	x	n	x	x	x	x	x
O=C(COC(=O)/C=C/c1ccccc1Cl)Nc1cccnc1Cl	x	n	n	n	n	n	x	x	x	x	x
CCNc1nc(N)nc(-c2cc(Cl)ccc2O)n1	n	n	82.8	55.5	65.2	n	71.5	69.2	90.0	n	n
CC(=O)Nc1sc(N/N=C\c2ccco2)nc1-c1cccs1	n	n	n	n	n	n	x	x	x	x	x
CN(CCCC(=O)O)c1ccc(N=Nc2ccc([N+](=O)[O-])cc2)cc1	x	n	90.3	80.8	53.5	n	84.5	83.8	n	75.6	n
O=C(/C=C/c1c[nH]c2ccccc12)c1ccccc1	n	n	n	n	n	n	x	x	x	x	x
C=CCn1c(N)c(C(=O)OCCC)c2nc3ccccc3nc21	n	n	n	n	n	n	x	x	x	x	x
Cc1ccc2cc(NC(=O)c3ccccc3)ccc2n1	x	n	62	53	64	58	n	n	81	74	63
CC(=O)c1cnc2cc(-c3ccc(Cl)cc3)nn2c1C	n	n	n	n	n	n	x	x	x	x	x
Cc1ccnc2ccc(-c3nc4ccccc4o3)cc12	n	n	88	71	83	n	n	n	58	n	n
COc1ccc(NC(=O)C=C(C)C)cc1Cl	n	n	94	93	n	n	n	94	100	96	94
O=C(Nc1ccc(-c2cn3ccccc3n2)cc1)c1ccco1	73	n	71	n	59	71	59	58	85	79	69
Cc1cc(C(=O)CSc2nc(N)cc(=O)[nH]2)ccc1F	x	n	n	90	n	n	n	n	n	n	n
N/C(=N\OC(=O)COc1ccc(Br)cc1Cl)c1ccccn1	n	n	96	86	97	66	89	87	97	82	89
Cc1cccc(NC(=O)COC(=O)C2COc3ccccc3O2)c1C (centres undefined)	x	n	n	n	n	n	x	x	x	x	x
CCCS(=O)(=O)c1nc(S(=O)(=O)c2ccc(C)cc2)c(NCCN2CCOCC2)s1	n	n	104	n	n	n	n	n	n	n	n
Fc1ccccc1CSc1ncnc2sc3c(c12)CCCC3	n	n	n	n	n	n	x	x	x	x	x
Cc1ccc(C(=O)NNC(=S)Nc2cccc3ccccc23)s1	n	n	54.5	n	n	n	n	n	n	n	n
N/C(=N\OC(=O)/C=C/c1ccccc1Cl)c1cccnc1	n	n	n	n	52	n	n	n	n	n	n
O=C(Nc1ccc2c(c1)OCO2)c1cnc(Cl)c(Cl)c1	x	n	59	n	61	n	n	52	85	69	n
N#Cc1c(NC(=O)COC(=O)c2ccc(F)cc2)sc2c1CCC2	n	n	n	n	51.4	n	n	n	n	n	n
CNC(=O)COc1ccc(Nc2nnc(-c3ccc(C)c(S(N)(=O)=O)c3)c3ccccc23)cc1	x	n	n	n	n	n	x	x	x	x	x
CC(C)c1cc(=O)n2[nH]c(N)nc2n1	n	n	n	n	n	n	x	x	x	x	x
COC(=O)c1c(C(=O)OC)c(-c2ccc(Br)cc2)n2c1CS(=O)C2 (centres undefined)	x	n	n	n	n	n	x	x	x	x	x
